From ChEMBL document CHEMBL4296182, “CO-ADD screening of NIH NCI Diversity Set V”
For part of these data: Measured potencies and affinities stand elsewhere.

Experiments:
[1] = tested on: Staphylococcus aureus; test: Antibacterial activity against Staphylococcus aureus MRSA ATCC 43300 (CO-ADD:GP_020); MIC in CAMBH media using NBS plates, by Resazurin F(560/590); format: functional; conditions: Concentration 20 uM, ASSAY_TEST Inhibition of Bacterial Growth, detection method Resazurin, Fluorescence (ex560/em590), MEDIA CAMHB, plate type 384well, CORNING #3640, time 18 hr
[2] = tested on: Acinetobacter baumannii; test: Antibacterial activity against Acinetobacter baumannii ATCC 19606 (CO-ADD:GN_034); MIC in CAMBH media using NBS plates, by Resazurin F(560/590); format: functional; conditions: Concentration 20 uM, ASSAY_TEST Inhibition of Bacterial Growth, detection method Resazurin, Fluorescence (ex560/em590), MEDIA CAMHB, plate type 384well, CORNING #3640, time 18 hr
[3] = tested on: Escherichia coli; test: Antibacterial activity against Escherichia coli ATCC 25922 (CO-ADD:GN_001); MIC in CAMBH media using NBS plates, by Resazurin F(560/590); format: functional; conditions: Concentration 20 uM, ASSAY_TEST Inhibition of Bacterial Growth, detection method Resazurin, Fluorescence (ex560/em590), MEDIA CAMHB, plate type 384well, CORNING #3640, time 18 hr
[4] = tested on: Klebsiella pneumoniae; conditions: Concentration 20 uM; ASSAY_TEST Inhibition of Bacterial Growth; detection method Absorption (OD600); MEDIA CAMHB; plate type 384well; NBS; CORNING #3640; time 18 hr
[5] = tested on: Candida albicans; conditions: 20 µM
[6] = tested on: Cryptococcus neoformans; conditions: Concentration 20 uM; ASSAY_TEST Inhibition of Fungal Growth; detection method Resazurin; Absorption (OD600-OD570); plate type 384well; NBS; CORNING #3640

| SMILES | Inhibition [1] | Inhibition [2] | Inhibition [3] | Inhibition [4] | Inhibition [5] | Inhibition [6] |
| --- | --- | --- | --- | --- | --- | --- |
| O=C(NCc1ccco1)Nc1ccc([N+](=O)[O-])cc1 | 14.72% | 3.43% | 4.45% | 18.95% | 5.76% | -12.12% |
| NC(=O)c1nnsc1-c1ccc(-c2snnc2C(N)=O)cc1 | 15.72% | 9.25% | 9.34% | 2.92% | -1.56% | -13.62% |
| CNC(=O)OCN1C(=O)C2CC=CCC2C1=O (stereo not given) | 7.25% | -15.92% | 10% | 2.19% | -1.86% | -13.88% |
| [O-][n+]1nc2ccccc2c2ccccc21 | 3.86% | -1.94% | -9.04% | 13.55% | 6.35% | 8.25% |
| Nc1nc(N)nc(C2C=CCCC2)n1 (stereo not given) | 1.35% | -5.4% | 16.17% | 16.96% | 0.09% | -8.05% |
| O=C(Nc1ccc2ccccc2c1)c1ccc(Cl)cc1Cl | 8.36% | -2.05% | 3.67% | -0.53% | -0.67% | -1.28% |
| O=C(NC(=S)Nc1cccc(O)c1)c1ccco1 | 2.34% | -0.89% | 12.02% | -1.93% | 0.31% | -18.75% |
| CCOCc1cc(O)nc(SC)n1 | 12.32% | -13.24% | 14.73% | 11.3% | -0.55% | -4.91% |
| NC(=O)c1ncn2c(=O)n(CCCl)nnc12 [MITOZOLOMIDE] | -4.1% | 10.43% | 3.54% | 6.17% | 2.26% | -10.87% |
| Nc1ccccc1-n1nc2ccc3ccccc3c2n1 | -2.24% | -24.16% | 7.22% | 6.99% | 3.16% | -10.55% |
| Nc1cc2c3c(cccc3c1)C(=O)N(CCN1CCCC1)C2=O | 23.19% | 9.76% | 2.48% | 19.29% | -1.62% | -3.61% |
| CC(=O)Oc1ccc2cc(-c3ccccc3)c(=O)oc2c1 | 19.48% | 8.94% | -2.31% | 17.84% | 4.89% | -3.36% |
| Cn1ncc2c(Sc3ccc(Cl)cc3)ncnc21 | -1.32% | 15.79% | -1.92% | 2.06% | 4.47% | -10.69% |
| CN(C)c1ccc(/N=N\c2cccc3ccoc23)cc1 | -15.18% | -4.75% | -16.41% | -3.95% | 3.86% | -4.24% |
| COc1ccc(C(=O)O)nc1C | -3.26% | -9.48% | 11.67% | 7.05% | -1.1% | -14% |
| Cc1cc(NC(=O)OC(C)C)ccc1-c1ccc(NC(=O)OC(C)C)cc1C | 6.05% | 1.04% | -21.51% | 2.57% | 2.22% | 33.06% |
| CCC(C)NC(=O)c1cccc(C)c1 (stereo not given) | 27.07% | -10.03% | 12.99% | 13.06% | 3.19% | -7.62% |
| NS(=O)(=O)c1ccc(NC2(C(=O)O)CCCC2)cc1 | 11.74% | 13.36% | -10.3% | 11.38% | 4.41% | 18.42% |
| NC(=O)c1cc(C(N)=O)nc(Cl)n1 | 12.7% | 0.04% | 10.33% | 2.11% | -2.97% | -9.62% |
| CCCC1OC(c2cc3c(cc2Cl)OCO3)OCC1CC (stereo not given) | 3.15% | -17.34% | 11.31% | 6.46% | 5.6% | -15.5% |
